Activity calls are given as the source filed them.
Legend:
[1] = probe aShh binding to arrayed compounds – biochemical, biotinylated probe, 635/667 nm fluorescence, primary screen (AID 1114); details: small-molecule microarray, higher = more signal;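 further: probe is biotin-labelled aShh protein from a stem cell growth factor screen; measures binding of labelled protein to compounds printed on the slide; score merges feature fluorescence at 667 nm with signal-to-noise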
[2] = probe aNog binding to arrayed compounds – biochemical, biotinylated probe, 635/667 nm fluorescence, primary screen (AID 1115); details: small-molecule microarray, higher = more signal;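 further: probe is biotinylated aNog protein used at 0.15 µg/mL for 1 h at 4 C; z-score combines 667 nm fluorescence of each spot with its signal to noise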
[3] = target: Torsin-1A-interacting protein 1 (Homo sapiens) (UniProt Q5JTV8); assay: compound microarray binding of lysate hLAP1 – cell lysate, small-molecule microarray, COS7 lysate, 635/667 nm fluorescence, primary screen (AID 1116); details: 635 nm fluorescence, higher = more signal
Albumin (Bos taurus) = Albumin (Bos taurus) (UniProt P02769); assay: compounds binding labelled BSA control protein – biochemical, small-molecule microarray, Alexa647 label, 635/667 nm fluorescence, artefact control for SMM control protein annotation, profiling panel (AID 1118); details: BSA-A647 binding, fluorescence 635 nm, higher = more signal;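 further: score merges 667 nm emission intensity and signal-to-noise per printed compound spot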
[4] = probe aXIP binding to arrayed compounds – biochemical, NeuroSMM set, 635/667 nm fluorescence, primary screen (AID 1119); details: small-molecule microarray, higher = more signal, called active from +8 up or from −8 down;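 further: probe is the protein aXip251-270 applied at 1 µg/mL to compound-printed slides; binding of probe to printed compounds measured as 667 nm fluorescence plus signal to noise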
[5] = probe aNOTCH3 binding on compound microarray – biochemical, small-molecule microarray, 635/667 nm fluorescence, primary screen (AID 1120); details: higher = more signal;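 further: probe is a biotin-tagged antibody raised against NOTCH3 rather than NOTCH3 protein; score merges spot fluorescence near 667 nm with spot signal to noise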
[6] = probe aNOTCH2 binding on compound microarray – biochemical, small-molecule microarray, 635/667 nm fluorescence, primary screen (AID 1121); details: higher = more signal;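 further: score merges feature fluorescence read at 667 nm with its signal to noise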
[7] = target: Carbonic anhydrase 2 (Homo sapiens) (UniProt P00918); assay: compounds binding carbonic anhydrase 2 – biochemical, small-molecule microarray, Alexa647-labelled CAII, profiling panel (AID 1122); details: CAII-A647 binding fluorescence, higher = more signal
[8] = COS7 lysate on small-molecule microarray, probe aHis, 635 nm (AID 1123); details: COS7 cell lysate, fluorescence, higher = more signal;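 further: z-score combines 667nm fluorescence intensity with signal-to-noise per printed compound spot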
[9] = probe aLAP1 signal on lysate-treated microarray – cell lysate, small-molecule microarray, COS7 lysate, primary screen (AID 1124); details: probe aLAP1, fluorescence, higher = more signal;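 further: lysate comes from COS7 cells expressing LAP1 and is applied at 0.3 µg/mL; score merges spot fluorescence near 667 nm with signal-to-noise over triplicate slides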
Sam68 (KHDRBS1) = assay: compounds binding KHDRBS1 protein – biochemical, small-molecule microarray, 635 nm fluorescence, primary screen (AID 1125); details: higher = more signal;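 further: score merges 667 nm channel intensity with signal to noise over triplicate slides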
[10] = tested on: Chordin-like protein 2 (CHRDL2); assay: compounds binding chordin-like 2 – biochemical, small-molecule microarray, 635 nm fluorescence, primary screen (AID 1126); details: fluorescence 635 nm, higher = more signal;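 further: printed compound slides probed with Chrdl2 protein at 4 µg/mL for 1 h at 4 C; score merges 667 nm emission intensity with signal to noise over three replicate slides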
[11] = target: Concanavalin-A (Canavalia ensiformis) (UniProt P02866); assay: compounds binding concanavalin A lectin – biochemical, small-molecule microarray, Alexa647 label, 635 nm, artefact control for SMM control protein annotation, primary screen (AID 1127); details: ConA-A647 binding fluorescence, higher = more signal;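 further: z combines 667 nm emission intensity with signal-to-noise across three replicate slides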
[12] = compounds binding Alexa647 anti-His antibody – biochemical, small-molecule microarray, 635 nm fluorescence, artefact control for SMM control protein annotation, primary screen (AID 1128); details: higher = more signal;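 further: score merges feature fluorescence with signal-to-noise for each printed compound spot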
[13] = tested on: Human papillomavirus type 1a E7 protein (residues 1-88); assay: HPV1a E7 small-molecule binders, primary screen, biochemical, small-molecule microarray, residues 1-88, 635 nm (AID 1129); details: small-molecule microarray binding, fluorescence 635 nm; higher = more signal
[14] = target: Focal adhesion kinase 1 (Homo sapiens) (UniProt Q05397); assay: PTK2 protein binding on printed compound slides – biochemical, small-molecule microarray, 635/667 nm fluorescence, BSA, DTT, primary screen (AID 1130); details: 635 nm fluorescence, higher = more signal;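 further: composite of spot emission at 667 nm and signal to noise over triplicate slides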
[15] = tested on: Fibrinogen (Alexa647-labelled); assay: Alexa647-fibrinogen binding to printed small molecules – biochemical, small-molecule microarray, 635/667 nm fluorescence, artefact control for SMM control-protein annotation, profiling panel (AID 1131); details: fibrinogen-A647 binding fluorescence, higher = more signal;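 further: z-score merges 667 nm fluorescence with per-spot signal-to-noise over triplicate slides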
[16] = target: Follistatin (Homo sapiens) (UniProt P19883); assay: FST protein binding to printed compounds – biochemical, small-molecule microarray, 635/667 nm fluorescence, primary screen (AID 1132); details: 635 nm fluorescence, higher = more signal
[17] = target: Fibroblast growth factor 2 (Homo sapiens) (UniProt P09038); assay: basic fibroblast growth factor binding to printed compounds – biochemical, small-molecule microarray, 635/667 nm fluorescence, primary screen (AID 1133); details: FGF2, fluorescence 635/667, higher = more signal
[18] = JC-1 mitochondrial potential readout, lung cancer cells – cell-based, A549, JC-1 fluorescence, basal, 24 h, 100 nL, profiling panel (AID 1138); details: higher = more signal;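 further: A549 lung adenocarcinoma cells under basal conditions with no added stimulus; test concentration not given here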

Sequence of Albumin (Bos taurus) (P02769 whole entry, looked up): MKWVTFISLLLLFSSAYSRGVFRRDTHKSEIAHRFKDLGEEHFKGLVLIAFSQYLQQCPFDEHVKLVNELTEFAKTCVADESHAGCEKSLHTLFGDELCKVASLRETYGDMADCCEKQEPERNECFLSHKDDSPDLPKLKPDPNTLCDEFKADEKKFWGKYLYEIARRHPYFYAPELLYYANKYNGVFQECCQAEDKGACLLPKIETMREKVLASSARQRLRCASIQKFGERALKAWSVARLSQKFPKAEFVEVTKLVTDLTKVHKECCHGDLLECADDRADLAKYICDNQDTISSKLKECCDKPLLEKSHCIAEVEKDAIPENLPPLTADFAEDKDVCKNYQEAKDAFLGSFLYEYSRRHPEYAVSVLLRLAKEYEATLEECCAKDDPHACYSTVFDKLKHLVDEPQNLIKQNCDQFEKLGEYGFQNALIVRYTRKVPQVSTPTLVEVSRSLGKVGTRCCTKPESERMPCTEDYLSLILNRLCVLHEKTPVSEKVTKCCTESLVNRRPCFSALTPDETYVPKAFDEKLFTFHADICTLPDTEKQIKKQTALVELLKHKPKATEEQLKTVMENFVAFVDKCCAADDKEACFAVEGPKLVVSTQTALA
Sequence of Follistatin (Homo sapiens) (P19883 whole entry, looked up): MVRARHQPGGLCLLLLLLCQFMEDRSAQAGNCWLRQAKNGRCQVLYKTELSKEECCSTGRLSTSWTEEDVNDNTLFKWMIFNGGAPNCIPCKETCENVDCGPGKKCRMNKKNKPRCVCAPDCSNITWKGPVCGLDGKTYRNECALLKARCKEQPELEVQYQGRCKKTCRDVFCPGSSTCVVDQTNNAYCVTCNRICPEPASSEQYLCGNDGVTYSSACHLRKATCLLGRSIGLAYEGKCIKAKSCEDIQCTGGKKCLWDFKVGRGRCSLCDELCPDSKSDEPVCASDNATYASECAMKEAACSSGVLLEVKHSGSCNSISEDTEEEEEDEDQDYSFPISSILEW
Sequence of Focal adhesion kinase 1 (Homo sapiens) (Q05397 whole entry, looked up): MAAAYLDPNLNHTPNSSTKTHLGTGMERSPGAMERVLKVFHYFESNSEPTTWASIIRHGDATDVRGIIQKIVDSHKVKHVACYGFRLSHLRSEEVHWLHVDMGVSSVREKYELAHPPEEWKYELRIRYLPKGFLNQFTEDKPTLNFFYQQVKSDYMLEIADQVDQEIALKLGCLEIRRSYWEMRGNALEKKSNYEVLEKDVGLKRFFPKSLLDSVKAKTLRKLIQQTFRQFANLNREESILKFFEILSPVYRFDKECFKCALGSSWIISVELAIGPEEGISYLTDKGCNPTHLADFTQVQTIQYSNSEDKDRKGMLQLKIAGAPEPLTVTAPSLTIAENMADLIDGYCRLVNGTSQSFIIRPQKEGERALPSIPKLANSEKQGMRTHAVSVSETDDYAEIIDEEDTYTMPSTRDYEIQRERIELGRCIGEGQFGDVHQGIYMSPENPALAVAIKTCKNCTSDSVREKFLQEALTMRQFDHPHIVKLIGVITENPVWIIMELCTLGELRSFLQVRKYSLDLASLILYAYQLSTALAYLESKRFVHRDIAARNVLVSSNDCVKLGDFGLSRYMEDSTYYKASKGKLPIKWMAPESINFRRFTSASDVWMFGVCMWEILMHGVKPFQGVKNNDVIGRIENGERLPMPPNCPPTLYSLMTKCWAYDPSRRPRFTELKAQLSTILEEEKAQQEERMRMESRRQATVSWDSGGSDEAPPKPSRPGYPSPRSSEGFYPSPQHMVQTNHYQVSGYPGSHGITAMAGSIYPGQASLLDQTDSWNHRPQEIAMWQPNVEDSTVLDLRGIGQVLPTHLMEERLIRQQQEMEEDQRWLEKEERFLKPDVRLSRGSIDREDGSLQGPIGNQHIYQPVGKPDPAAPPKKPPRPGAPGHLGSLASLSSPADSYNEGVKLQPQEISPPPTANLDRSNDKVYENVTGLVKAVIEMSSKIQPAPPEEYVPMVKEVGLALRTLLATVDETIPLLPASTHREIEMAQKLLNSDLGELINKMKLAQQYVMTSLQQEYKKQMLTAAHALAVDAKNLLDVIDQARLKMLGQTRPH
Sequence of Concanavalin-A (Canavalia ensiformis) (P02866 whole entry, looked up): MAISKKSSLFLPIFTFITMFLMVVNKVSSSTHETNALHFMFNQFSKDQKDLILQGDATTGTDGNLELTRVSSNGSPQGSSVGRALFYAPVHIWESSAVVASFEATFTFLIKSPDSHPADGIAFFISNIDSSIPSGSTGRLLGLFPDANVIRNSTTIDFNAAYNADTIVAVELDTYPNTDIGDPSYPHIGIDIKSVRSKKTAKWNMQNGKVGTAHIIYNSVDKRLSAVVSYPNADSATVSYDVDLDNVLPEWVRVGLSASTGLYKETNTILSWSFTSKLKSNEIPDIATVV
Sequence of Torsin-1A-interacting protein 1 (Homo sapiens) (Q5JTV8 whole entry, looked up): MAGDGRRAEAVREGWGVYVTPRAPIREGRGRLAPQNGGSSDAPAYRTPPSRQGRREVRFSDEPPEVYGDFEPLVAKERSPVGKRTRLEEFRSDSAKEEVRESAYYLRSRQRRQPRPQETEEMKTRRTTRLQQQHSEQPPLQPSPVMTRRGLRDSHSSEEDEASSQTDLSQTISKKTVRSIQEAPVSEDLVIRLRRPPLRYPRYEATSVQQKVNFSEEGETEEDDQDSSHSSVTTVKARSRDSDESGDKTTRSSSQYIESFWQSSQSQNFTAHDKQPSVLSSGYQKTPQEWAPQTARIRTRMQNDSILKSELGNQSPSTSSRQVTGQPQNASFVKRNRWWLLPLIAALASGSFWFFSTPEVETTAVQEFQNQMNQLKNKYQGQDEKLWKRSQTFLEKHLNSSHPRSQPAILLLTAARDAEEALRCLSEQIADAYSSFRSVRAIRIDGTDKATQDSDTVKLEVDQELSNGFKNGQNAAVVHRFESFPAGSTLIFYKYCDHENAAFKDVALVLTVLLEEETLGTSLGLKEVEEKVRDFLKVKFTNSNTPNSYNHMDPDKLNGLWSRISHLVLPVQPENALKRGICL
Sequence of Fibroblast growth factor 2 (Homo sapiens) (P09038 whole entry, looked up): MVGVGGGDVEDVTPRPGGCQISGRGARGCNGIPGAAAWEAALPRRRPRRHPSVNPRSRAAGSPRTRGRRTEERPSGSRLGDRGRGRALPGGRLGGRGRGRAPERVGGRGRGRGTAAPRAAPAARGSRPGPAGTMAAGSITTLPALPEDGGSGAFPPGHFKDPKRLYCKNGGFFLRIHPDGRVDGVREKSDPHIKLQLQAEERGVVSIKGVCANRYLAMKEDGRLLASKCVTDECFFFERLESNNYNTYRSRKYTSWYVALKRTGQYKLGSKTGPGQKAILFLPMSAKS

NC(=O)N1C(=O)C2C(C1=O)C1C=C(c3ccc(CO)cc3)C2C(C2CC2)N1Cc1cc2c(cc1Br)OCO2 (stereo not given)
composite z-score [1]: -0.0146 | composite z-score [2]: -0.0689 | composite z-score [3]: 1.11 | composite z-score (Albumin (Bos taurus)): 0.585 | composite Z-score [4]: 0.219 (inactive) | composite z-score [5]: -0.0377 | composite z-score [6]: -0.0745 | composite z-score [7]: 0.762 | composite z-score [8]: 1.32 | composite z-score [9]: -0.421 | composite z-score (Sam68 (KHDRBS1)): 0.61 | composite z-score [10]: -0.312 | composite z-score [11]: 0.574 | composite z-score [12]: 2.29 | composite z-score [13]: 0.066 | composite z-score [14]: 0.138 | composite z-score [15]: 0.157 | composite z-score [16]: 0.197 | composite z-score [17]: -0.149 | z-score [18]: 1.96

C/C=C/[C@@H](CCn1cc(CCO[Si](C(C)C)(C(C)C)C(C)C)nn1)[Si](C)(C)c1ccc(OC)cc1
composite z-score [1]: -0.323 | composite z-score [2]: -0.866 | composite z-score [3]: -0.24 | composite z-score (Albumin (Bos taurus)): -1.72 | composite Z-score [4]: -0.535 (inactive) | composite z-score [5]: -0.337 | composite z-score [6]: -0.234 | composite z-score [7]: -0.609 | composite z-score [8]: -0.49 | composite z-score [9]: -0.0321 | composite z-score (Sam68 (KHDRBS1)): -1.07 | composite z-score [10]: -1.8 | composite z-score [11]: -2.84 | composite z-score [12]: -0.588 | composite z-score [13]: -0.668 | composite z-score [14]: -0.168 | composite z-score [15]: -1.56 | composite z-score [16]: -2.11 | composite z-score [17]: -0.888 | z-score [18]: 4.63

CC(C)C[C@@H]1NC(=O)[C@@]23C(=O)N[C@@H](Cc4ccccc4)C2[C@H](C)[C@@]2(C)O[C@H]2C3/C=C/CC/C=C/CNC(=O)[C@@H](C)NC1=O (stereo not given in full)
composite z-score [1]: -0.229 | composite z-score [2]: 0.117 | composite z-score [3]: -0.152 | composite z-score (Albumin (Bos taurus)): -1.38 | composite Z-score [4]: -0.162 (inactive) | composite z-score [5]: 0.0426 | composite z-score [6]: -0.179 | composite z-score [7]: -0.515 | composite z-score [8]: -0.262 | composite z-score [9]: 0.0036 | composite z-score (Sam68 (KHDRBS1)): 0.179 | composite z-score [10]: 0.906 | composite z-score [11]: 0.204 | composite z-score [12]: -0.764 | composite z-score [13]: -0.649 | composite z-score [14]: 0.138 | composite z-score [15]: -0.875 | composite z-score [16]: 1.23 | composite z-score [17]: 1.12 | z-score [18]: -0.168

COC(=O)C1=CC(c2ccc(CO)cc2)=CC(C2CC2)N(C)C=C1C(=O)OC (stereo not given)
composite z-score [1]: 0.111 | composite z-score [2]: 0.407 | composite z-score [3]: 2.82 | composite z-score (Albumin (Bos taurus)): 0.965 | composite Z-score [4]: 0.498 (inactive) | composite z-score [5]: -0.0903 | composite z-score [6]: -0.0617 | composite z-score [7]: 0.874 | composite z-score [8]: 1.73 | composite z-score [9]: 0.969 | composite z-score (Sam68 (KHDRBS1)): 0.862 | composite z-score [10]: -0.73 | composite z-score [11]: -0.0948 | composite z-score [12]: 0.822 | composite z-score [13]: -0.203 | composite z-score [14]: 0.883 | composite z-score [15]: 0.707 | composite z-score [16]: -0.743 | composite z-score [17]: -0.326 | z-score [18]: 1.63
